As a reminder, the inhibition is the change of the read-out against control, counted positive when it falls.

Test [1] deals with Protein kinase C gamma type (Homo sapiens) (UniProt P05129). The following applies: at 1 µM.
Test [2] addresses T1, Protein kinase C iota type (Homo sapiens) (UniProt P41743).
T1 sequence (whole entry): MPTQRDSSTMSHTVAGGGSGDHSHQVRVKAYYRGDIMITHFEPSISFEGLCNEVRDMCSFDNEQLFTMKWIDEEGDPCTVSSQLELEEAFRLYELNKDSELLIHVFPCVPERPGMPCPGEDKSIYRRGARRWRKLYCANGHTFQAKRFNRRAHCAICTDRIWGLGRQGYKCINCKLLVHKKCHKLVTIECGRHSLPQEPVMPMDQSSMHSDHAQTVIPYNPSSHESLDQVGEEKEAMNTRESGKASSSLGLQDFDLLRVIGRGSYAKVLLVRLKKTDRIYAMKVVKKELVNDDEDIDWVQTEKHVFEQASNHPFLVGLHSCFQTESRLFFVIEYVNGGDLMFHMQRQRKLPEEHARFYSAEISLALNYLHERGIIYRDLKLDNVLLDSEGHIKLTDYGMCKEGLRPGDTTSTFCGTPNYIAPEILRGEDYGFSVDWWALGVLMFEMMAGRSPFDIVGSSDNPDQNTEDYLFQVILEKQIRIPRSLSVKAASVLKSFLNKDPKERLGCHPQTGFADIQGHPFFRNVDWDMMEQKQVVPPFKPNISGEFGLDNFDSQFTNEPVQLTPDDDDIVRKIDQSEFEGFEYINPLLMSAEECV
As to conditions: at 0.1 µM.

For test [3], the target named is T1, Protein kinase C iota type (Homo sapiens). As to conditions: at 1 µM.
Test [4] addresses Protein kinase C theta type (Homo sapiens) (UniProt Q04759). The following applies: at 0.1 µM.
The target is the same in test [5]. As to conditions: at 1 µM.
In test [6] the target is Protein kinase C beta type (Homo sapiens) (UniProt P05771). The following applies: at 0.1 µM.
Test [7] has the same target. The following applies: at 1 µM.
Test [8] concerns the target T2, Serine/threonine-protein kinase D1 (Homo sapiens) (UniProt Q15139).
T2 sequence (whole entry): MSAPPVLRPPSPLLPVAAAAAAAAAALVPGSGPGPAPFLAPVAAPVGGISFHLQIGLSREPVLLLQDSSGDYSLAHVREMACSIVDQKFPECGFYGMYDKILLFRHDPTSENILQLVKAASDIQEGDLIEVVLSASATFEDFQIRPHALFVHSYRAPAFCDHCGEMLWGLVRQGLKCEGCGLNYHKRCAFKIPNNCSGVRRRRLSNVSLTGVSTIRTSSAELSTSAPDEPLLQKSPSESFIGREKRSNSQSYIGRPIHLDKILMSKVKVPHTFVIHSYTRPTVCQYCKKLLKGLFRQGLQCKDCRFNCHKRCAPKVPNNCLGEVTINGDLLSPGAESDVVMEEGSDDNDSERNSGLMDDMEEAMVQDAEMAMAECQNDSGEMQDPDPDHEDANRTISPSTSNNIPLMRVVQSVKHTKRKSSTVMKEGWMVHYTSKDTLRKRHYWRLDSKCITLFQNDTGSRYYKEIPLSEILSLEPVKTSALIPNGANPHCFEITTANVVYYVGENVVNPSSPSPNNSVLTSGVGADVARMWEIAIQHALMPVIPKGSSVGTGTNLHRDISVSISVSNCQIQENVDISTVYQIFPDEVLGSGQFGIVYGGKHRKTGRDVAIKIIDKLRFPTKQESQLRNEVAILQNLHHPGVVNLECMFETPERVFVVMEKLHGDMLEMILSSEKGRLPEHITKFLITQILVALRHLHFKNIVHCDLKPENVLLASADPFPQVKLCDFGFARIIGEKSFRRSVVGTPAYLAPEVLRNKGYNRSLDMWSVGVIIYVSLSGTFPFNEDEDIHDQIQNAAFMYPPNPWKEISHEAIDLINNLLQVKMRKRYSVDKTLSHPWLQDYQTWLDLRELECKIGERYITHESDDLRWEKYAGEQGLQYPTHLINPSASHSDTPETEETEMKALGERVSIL
The following applies: at 0.1 µM.

Test [9] concerns the target T2, Serine/threonine-protein kinase D1 (Homo sapiens). The following applies: at 1 µM.
The target in test [10] is T3, Serine/threonine-protein kinase D2 (Homo sapiens) (UniProt Q9BZL6).
T3 sequence (whole entry): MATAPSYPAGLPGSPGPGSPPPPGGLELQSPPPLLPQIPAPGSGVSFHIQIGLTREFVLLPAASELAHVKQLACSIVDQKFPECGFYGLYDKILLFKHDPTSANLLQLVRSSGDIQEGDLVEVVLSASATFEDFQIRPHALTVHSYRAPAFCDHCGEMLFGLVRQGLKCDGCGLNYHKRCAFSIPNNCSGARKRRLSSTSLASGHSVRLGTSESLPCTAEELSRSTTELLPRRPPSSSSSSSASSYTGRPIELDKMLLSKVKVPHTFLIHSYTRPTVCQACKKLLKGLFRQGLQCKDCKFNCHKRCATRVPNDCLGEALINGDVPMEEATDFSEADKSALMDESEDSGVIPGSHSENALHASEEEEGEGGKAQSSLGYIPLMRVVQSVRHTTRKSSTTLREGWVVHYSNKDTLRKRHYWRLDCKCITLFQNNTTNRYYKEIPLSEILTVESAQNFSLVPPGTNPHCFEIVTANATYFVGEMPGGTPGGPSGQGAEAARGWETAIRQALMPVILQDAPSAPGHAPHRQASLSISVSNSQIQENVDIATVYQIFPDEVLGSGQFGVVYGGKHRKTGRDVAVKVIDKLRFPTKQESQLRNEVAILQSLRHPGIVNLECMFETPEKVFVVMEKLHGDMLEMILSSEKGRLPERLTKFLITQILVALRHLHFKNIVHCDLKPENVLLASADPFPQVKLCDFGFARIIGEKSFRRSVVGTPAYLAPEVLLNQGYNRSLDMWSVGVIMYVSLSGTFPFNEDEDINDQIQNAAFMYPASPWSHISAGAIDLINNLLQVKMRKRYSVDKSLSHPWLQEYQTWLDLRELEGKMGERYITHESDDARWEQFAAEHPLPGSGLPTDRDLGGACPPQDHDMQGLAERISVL
As to conditions: at 0.1 µM.

For test [11], the target named is T3, Serine/threonine-protein kinase D2 (Homo sapiens). As to conditions: at 1 µM.
Test [12] has as its target T4, Serine/threonine-protein kinase D3 (Homo sapiens) (UniProt O94806).
T4 sequence (whole entry): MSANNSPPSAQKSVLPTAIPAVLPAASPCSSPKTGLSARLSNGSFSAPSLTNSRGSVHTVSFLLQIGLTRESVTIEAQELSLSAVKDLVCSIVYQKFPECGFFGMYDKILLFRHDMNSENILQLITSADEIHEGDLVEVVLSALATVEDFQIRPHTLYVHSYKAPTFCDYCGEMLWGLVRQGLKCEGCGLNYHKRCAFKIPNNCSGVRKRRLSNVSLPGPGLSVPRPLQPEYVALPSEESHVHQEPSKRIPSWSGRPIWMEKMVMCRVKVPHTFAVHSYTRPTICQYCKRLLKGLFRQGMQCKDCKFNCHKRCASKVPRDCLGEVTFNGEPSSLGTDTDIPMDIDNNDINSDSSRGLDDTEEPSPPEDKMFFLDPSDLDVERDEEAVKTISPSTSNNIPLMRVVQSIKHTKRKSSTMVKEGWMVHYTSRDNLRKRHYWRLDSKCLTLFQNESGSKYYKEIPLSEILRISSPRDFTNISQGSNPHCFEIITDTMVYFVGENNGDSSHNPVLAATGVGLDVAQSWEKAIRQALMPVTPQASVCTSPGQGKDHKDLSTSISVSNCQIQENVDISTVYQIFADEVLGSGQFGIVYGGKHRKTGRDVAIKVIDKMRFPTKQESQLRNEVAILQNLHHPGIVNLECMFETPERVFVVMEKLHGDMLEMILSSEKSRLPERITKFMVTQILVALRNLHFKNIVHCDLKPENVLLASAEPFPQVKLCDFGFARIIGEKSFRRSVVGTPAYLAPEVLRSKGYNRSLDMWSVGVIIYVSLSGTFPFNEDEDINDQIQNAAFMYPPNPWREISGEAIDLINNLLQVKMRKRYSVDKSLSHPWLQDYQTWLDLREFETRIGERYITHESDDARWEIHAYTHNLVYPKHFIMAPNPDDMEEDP
As to conditions: at 0.1 µM.

In test [13] the target is T4, Serine/threonine-protein kinase D3 (Homo sapiens). As to conditions: at 1 µM.
Test [14] has as its target T5, cGMP-dependent protein kinase 1 (Homo sapiens) (UniProt Q13976).
T5 sequence (whole entry): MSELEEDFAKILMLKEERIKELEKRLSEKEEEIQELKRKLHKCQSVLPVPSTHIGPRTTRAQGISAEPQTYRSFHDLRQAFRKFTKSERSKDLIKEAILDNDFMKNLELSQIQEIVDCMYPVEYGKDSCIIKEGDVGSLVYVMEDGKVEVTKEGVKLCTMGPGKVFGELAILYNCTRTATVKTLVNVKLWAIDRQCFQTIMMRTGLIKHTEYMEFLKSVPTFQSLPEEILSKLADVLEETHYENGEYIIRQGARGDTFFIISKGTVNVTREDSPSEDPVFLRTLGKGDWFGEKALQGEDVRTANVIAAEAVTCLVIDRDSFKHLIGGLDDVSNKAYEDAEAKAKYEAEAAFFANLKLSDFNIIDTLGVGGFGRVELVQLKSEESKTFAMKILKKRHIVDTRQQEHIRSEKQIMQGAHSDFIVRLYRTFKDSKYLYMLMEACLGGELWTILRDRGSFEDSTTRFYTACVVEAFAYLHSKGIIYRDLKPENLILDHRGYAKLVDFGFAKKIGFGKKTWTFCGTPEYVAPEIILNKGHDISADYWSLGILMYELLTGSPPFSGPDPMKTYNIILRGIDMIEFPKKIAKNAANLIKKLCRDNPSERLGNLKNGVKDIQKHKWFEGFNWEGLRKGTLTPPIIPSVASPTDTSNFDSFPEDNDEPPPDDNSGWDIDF
As to conditions: at 0.1 µM.

Test [15] has as its target T5, cGMP-dependent protein kinase 1 (Homo sapiens). As to conditions: at 1 µM.
Test [16] deals with T6, cGMP-dependent protein kinase 2 (Homo sapiens) (UniProt Q13237).
T6 sequence (whole entry): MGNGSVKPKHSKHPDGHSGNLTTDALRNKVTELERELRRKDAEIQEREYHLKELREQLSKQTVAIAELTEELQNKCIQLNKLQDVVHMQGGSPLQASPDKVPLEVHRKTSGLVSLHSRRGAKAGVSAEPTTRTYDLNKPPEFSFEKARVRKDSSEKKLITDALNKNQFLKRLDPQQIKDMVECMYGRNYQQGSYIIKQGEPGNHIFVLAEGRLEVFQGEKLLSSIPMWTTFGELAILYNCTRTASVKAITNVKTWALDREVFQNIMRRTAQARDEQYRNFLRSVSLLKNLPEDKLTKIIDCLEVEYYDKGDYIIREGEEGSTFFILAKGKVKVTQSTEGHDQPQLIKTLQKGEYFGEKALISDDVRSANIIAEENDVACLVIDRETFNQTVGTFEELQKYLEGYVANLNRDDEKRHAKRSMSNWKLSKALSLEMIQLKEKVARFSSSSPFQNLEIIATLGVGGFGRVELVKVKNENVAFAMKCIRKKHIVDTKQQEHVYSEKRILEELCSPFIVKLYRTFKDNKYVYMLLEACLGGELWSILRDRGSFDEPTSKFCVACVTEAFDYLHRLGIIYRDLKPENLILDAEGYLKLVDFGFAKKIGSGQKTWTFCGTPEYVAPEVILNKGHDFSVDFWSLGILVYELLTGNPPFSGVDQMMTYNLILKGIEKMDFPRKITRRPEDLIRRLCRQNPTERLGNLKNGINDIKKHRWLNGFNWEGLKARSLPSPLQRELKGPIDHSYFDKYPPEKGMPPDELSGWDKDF
The following applies: at 0.1 µM.

Test [17] deals with T6, cGMP-dependent protein kinase 2 (Homo sapiens). As to conditions: at 1 µM.
The target in test [18] is T7, cAMP-dependent protein kinase catalytic subunit PRKX (Homo sapiens) (UniProt P51817).
T7 sequence (whole entry): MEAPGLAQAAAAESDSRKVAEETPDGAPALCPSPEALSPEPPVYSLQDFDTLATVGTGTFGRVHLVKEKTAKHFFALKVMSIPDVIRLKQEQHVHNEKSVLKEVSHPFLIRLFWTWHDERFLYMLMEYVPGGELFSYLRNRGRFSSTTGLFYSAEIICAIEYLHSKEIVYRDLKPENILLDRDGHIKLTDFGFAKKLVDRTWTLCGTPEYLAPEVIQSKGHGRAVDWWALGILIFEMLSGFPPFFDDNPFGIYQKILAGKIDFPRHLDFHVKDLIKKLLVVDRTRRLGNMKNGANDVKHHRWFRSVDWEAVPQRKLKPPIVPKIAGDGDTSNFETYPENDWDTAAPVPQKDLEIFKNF
The following applies: at 0.1 µM.

The target in test [19] is T7, cAMP-dependent protein kinase catalytic subunit PRKX (Homo sapiens). The following applies: at 1 µM.
Test [20] concerns the target Rho-associated protein kinase 1 (Homo sapiens) (UniProt Q13464). As to conditions: at 0.1 µM.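 Note: values are mean percent inhibition of ROCK1.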

Protein kinase C beta type (Homo sapiens), sequence (P05771 2-671 limits assumed): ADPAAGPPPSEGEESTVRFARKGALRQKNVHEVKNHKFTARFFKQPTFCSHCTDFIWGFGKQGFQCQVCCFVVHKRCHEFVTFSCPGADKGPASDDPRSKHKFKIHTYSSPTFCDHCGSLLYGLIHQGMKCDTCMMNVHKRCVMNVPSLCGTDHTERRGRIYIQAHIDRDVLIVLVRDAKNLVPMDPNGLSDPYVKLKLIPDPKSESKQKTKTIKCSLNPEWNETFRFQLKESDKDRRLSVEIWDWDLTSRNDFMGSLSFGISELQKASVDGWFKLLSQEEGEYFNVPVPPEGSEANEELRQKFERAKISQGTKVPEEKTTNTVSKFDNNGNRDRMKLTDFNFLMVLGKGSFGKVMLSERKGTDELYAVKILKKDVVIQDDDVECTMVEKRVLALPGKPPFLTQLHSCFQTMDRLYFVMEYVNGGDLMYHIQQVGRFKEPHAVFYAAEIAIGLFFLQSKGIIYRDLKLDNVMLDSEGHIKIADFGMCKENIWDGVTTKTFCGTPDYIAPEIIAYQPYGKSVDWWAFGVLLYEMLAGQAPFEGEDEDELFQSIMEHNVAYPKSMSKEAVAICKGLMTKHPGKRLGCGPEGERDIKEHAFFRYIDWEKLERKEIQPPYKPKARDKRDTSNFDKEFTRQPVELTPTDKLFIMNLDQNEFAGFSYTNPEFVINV
Protein kinase C theta type (Homo sapiens), sequence (Q04759 whole entry, looked up): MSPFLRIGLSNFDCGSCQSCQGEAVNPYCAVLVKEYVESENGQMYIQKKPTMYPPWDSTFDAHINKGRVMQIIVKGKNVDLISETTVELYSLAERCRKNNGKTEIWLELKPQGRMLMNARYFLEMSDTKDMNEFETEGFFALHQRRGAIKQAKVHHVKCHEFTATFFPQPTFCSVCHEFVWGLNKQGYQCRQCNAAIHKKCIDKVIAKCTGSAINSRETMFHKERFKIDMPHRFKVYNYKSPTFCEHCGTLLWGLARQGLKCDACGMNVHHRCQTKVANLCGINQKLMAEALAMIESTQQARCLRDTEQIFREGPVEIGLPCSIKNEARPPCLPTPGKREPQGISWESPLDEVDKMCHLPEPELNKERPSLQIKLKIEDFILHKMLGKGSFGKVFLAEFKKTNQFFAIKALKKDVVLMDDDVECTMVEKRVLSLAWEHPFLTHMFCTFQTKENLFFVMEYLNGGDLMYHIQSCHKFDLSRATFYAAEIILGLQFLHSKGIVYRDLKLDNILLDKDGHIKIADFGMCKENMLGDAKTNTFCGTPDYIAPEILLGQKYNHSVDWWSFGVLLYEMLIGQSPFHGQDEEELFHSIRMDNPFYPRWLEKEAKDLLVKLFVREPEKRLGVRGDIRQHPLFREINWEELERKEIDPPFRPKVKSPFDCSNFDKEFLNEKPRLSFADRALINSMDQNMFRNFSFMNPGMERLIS
Rho-associated protein kinase 1 (Homo sapiens), sequence (Q13464 2-1354 limits assumed): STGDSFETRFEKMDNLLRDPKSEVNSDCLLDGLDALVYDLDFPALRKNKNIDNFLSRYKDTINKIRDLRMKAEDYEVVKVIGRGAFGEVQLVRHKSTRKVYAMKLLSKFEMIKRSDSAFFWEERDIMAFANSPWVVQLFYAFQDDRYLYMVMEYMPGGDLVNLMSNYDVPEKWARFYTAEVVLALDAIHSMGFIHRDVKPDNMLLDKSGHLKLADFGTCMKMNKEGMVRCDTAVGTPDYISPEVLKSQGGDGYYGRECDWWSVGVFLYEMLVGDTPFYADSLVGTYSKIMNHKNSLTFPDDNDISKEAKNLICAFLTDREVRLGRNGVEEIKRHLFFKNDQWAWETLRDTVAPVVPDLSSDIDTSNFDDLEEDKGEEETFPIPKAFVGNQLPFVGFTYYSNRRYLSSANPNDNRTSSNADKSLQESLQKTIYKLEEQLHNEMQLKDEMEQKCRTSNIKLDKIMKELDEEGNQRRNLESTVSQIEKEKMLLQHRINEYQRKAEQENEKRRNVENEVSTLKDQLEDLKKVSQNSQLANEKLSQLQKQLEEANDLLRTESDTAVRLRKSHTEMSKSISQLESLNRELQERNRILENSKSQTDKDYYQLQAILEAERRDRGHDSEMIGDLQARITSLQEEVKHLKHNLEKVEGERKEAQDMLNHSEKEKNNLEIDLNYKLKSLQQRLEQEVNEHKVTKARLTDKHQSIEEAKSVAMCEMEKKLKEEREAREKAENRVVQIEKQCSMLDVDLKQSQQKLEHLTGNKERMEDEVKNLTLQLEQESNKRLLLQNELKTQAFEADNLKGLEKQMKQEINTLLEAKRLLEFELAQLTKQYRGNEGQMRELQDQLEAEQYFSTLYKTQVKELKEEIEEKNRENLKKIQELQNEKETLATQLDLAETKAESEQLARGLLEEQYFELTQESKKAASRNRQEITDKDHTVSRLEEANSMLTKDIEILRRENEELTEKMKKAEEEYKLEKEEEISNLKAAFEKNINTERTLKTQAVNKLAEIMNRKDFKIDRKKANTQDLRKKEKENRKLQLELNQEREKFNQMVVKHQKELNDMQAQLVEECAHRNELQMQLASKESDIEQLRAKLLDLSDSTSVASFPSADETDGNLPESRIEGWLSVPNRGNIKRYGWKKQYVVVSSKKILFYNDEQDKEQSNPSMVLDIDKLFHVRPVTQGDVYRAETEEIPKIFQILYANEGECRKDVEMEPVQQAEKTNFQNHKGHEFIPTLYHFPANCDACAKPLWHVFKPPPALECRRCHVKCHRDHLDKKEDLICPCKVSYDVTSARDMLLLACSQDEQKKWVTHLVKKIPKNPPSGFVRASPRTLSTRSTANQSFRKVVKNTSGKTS

On to `CN(C)CCOc1ccc(-c2cc(-c3ccc4c(c3)CCC4=NO)c(-c3ccncc3)o2)cc1`, for which the inhibition was 0.02% in test [1]; -1.87% in [2]; -1.84% in [3]; -1.06% in test [4]; -0.42% in test [5]; -0.72% in [6]. The inhibition in test [7] was 2.28%; in test [8], -0.39%; in test [9], 0.79%; in test [10] it was 0.89%; in test [11], 1.9%; in test [12], -0.84%. Moreover, the inhibition in test [13] was 0.31%; in test [14], -1.48%; in [15], 3.68%; in [16], -0.1%; in [17], 11.2%; in [18], -0.21%. The inhibition was -1.72% in test [19] and -1.57% in test [20].

With `Cc1ccc(C(=O)NC(C)C)cc1-c1ccc(C(=O)NCC2CC2)cc1`, the inhibition is -2.88% in test [1]; -0.44% in test [2]; -0.8% in test [3]; -1.25% in test [4]; -1.29% in test [5]; -0.65% in test [6]. Besides, the inhibition was -0.9% in test [7]; -3.39% in test [8]; -3.57% in test [9]; -1.97% in [10]; -0.88% in test [11]; -3.09% in [12]. The inhibition in test [13] was -2.84%; in test [14] it was -3.24%; in test [15], -2.98%; in [16] it was -1.45%; in test [17], -0.98%; in test [18], -1.5%. Further, the inhibition is -1.51% in [19] and -1.38% in [20].

The values above are taken from ChEMBL document CHEMBL1961873, “Compounds: GSK PKIS; Assays: Nanosyn kinase panel” (2012).
